For some assays here: Entries with a potency or affinity are not part of this list.
Key:
Parameters in all cases: scale not given: direction of the effect not stated beside the values
[1] = target: Protein translocase subunit SecA (Escherichia coli (strain K12)) (UniProt P10408); experiment: Assay to Identify E. coli SecA ATPase Inhibitors; format: functional; conditions: 30 µM
[2] = target: T1, Ubiquitin-activating enzyme e1, putative (Leishmania donovani (strain BPK282A1)) (UniProt E9BSI1); experiment: Leishmania donovani Ubiquitin Activating Enzyme (LdE1); format: functional; conditions: 30 µM
T1 sequence (whole entry): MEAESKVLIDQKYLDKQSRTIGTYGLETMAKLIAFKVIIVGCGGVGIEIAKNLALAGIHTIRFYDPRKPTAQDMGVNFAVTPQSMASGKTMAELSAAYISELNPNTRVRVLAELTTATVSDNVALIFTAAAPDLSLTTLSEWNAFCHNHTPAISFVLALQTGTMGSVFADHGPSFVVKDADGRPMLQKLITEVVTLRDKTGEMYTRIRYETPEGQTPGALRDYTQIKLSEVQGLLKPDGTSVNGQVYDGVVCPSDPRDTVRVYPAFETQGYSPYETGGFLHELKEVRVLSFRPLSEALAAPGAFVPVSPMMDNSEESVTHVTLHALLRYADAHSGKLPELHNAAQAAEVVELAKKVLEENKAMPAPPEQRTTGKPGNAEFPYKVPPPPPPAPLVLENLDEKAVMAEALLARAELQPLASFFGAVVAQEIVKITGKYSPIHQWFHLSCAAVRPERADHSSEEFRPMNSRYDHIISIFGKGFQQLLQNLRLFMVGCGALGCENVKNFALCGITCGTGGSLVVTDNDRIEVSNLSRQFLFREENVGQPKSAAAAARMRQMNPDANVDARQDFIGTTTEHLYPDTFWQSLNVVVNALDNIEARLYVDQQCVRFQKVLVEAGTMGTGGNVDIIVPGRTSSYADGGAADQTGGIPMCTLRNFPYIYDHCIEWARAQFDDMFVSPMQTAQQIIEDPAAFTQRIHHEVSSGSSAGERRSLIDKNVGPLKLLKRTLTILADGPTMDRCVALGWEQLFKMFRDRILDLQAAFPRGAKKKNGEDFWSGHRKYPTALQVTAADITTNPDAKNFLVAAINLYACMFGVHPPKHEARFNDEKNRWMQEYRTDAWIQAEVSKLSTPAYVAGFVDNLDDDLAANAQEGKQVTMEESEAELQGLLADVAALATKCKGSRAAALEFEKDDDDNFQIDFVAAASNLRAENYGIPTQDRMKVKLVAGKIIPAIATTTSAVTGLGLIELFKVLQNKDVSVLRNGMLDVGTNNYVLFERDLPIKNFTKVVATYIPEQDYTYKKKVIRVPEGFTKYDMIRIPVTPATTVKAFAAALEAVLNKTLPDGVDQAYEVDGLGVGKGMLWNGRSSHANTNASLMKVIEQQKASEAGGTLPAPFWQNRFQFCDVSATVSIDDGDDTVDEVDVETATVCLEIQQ

[3] = target: Sialic acid-binding Ig-like lectin 9 (Homo sapiens) (UniProt Q9Y336); experiment: Hs-Siglec9 ALPHAscreen SOP 20170721; conditions: 10 µM
Sialic acid-binding Ig-like lectin 9 (Homo sapiens), sequence (Q9Y336 whole entry): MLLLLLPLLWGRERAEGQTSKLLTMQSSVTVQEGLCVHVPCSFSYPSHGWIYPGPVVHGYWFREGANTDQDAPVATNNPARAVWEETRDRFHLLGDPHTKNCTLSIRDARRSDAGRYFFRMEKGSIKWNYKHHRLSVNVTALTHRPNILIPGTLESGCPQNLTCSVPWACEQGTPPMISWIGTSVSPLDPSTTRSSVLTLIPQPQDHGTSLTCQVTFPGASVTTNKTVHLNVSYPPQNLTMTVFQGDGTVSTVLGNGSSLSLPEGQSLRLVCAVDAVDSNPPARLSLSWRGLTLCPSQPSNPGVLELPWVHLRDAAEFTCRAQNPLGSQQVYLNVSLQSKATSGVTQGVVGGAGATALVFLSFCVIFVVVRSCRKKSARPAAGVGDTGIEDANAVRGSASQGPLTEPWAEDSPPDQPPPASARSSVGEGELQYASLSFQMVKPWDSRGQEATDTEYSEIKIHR

Trypanosoma cruzi = experiment: Trypanosoma cruzi phosphomannomutase and mannose-1-phosphate guanylyltransferase assay; format: functional; conditions: 10 µM
[4] = target: T2, Arginase-2, mitochondrial (Homo sapiens) (UniProt P78540); experiment: in vitro enzyme assay to detect the production of urea directly proportional to the activity of Arginase II; format: functional; conditions: 33.3 µM; further: in the data most compounds retested in dose-response had high values
T2 sequence (whole entry): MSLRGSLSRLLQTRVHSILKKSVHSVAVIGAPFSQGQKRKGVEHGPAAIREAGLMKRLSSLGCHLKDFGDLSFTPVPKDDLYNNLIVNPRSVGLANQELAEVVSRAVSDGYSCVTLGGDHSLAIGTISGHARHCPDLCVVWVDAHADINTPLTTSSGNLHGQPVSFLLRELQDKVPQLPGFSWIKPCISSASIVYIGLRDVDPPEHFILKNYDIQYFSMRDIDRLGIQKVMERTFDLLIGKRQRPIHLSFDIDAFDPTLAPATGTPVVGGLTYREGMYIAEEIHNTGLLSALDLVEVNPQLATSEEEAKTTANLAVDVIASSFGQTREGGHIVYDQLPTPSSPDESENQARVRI

[5] = target: T3, Proteasome subunit beta (Trypanosoma cruzi) (UniProt O96673); experiment: Trypanosoma cruzi proteasome chymotrypsin-like activity (TcProtChymo) assay.; further: in the data most compounds retested in dose-response had high values; format: functional; conditions: 9.37 µM
T3 sequence (whole entry): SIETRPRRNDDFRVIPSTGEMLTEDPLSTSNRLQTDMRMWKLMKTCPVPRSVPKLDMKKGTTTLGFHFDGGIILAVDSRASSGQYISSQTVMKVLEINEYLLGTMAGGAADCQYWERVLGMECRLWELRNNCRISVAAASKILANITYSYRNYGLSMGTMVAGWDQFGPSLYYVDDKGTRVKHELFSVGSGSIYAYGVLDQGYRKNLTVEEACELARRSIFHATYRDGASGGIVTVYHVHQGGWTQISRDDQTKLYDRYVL

Homo sapiens = species: Homo sapiens; experiment: To identify inhibition of the IFN signalling (Jak-Stat) pathway via expression of an eGFP reporter gene under the control of an IFN-stimulated response element (ISRE) containing MxA promoter.; format: functional; conditions: 30 µM
[6] = target: T4, Tyrosyl-tRNA synthetase, putative (Trypanosoma cruzi (strain CL Brener)) (UniProt Q4DSP6); experiment: Trypanosoma cruzi tyrosyl tRNA synthetase (TcYRS) _High Tyrosine SOP; format: functional; conditions: 30 µM; further: in the data most compounds retested in dose-response had high values
T4 sequence (whole entry): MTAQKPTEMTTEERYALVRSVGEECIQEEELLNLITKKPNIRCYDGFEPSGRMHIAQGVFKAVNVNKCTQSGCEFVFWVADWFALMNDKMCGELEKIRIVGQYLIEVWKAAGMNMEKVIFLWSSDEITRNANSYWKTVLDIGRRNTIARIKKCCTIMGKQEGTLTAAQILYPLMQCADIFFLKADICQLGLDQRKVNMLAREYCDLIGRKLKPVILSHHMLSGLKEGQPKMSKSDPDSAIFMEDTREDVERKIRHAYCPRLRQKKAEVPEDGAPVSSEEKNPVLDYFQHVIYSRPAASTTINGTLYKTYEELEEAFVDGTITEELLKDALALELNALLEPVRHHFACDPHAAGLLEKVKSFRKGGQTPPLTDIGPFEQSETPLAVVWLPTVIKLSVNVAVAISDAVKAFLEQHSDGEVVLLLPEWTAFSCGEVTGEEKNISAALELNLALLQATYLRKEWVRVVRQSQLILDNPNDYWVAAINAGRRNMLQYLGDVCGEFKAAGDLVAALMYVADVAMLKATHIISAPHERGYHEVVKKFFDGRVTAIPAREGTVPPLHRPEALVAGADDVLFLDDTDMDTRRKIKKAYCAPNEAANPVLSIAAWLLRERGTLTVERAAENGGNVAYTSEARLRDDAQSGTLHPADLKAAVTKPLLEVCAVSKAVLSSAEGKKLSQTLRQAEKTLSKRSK

[7] = target: T4, Tyrosyl-tRNA synthetase, putative (Trypanosoma cruzi (strain CL Brener)); experiment: Trypanosoma cruzi tyrosyl tRNA synthetase (TcYRS) SOP; format: functional; conditions: 30 µM
[8] = target: Chromo domain-containing protein 1 (Saccharomyces cerevisiae (strain ATCC 204508 / S288c) (Baker's yeast)) (UniProt P32657); experiment: ScCHD-1 Enzyme Inhibition Assay; format: functional; conditions: 30 µM; further: in the data most compounds retested in dose-response had high values
Chromo domain-containing protein 1 (Saccharomyces cerevisiae (strain ATCC 204508 / S288c) (Baker's yeast)), sequence (P32657 whole entry, the tested form may be a part): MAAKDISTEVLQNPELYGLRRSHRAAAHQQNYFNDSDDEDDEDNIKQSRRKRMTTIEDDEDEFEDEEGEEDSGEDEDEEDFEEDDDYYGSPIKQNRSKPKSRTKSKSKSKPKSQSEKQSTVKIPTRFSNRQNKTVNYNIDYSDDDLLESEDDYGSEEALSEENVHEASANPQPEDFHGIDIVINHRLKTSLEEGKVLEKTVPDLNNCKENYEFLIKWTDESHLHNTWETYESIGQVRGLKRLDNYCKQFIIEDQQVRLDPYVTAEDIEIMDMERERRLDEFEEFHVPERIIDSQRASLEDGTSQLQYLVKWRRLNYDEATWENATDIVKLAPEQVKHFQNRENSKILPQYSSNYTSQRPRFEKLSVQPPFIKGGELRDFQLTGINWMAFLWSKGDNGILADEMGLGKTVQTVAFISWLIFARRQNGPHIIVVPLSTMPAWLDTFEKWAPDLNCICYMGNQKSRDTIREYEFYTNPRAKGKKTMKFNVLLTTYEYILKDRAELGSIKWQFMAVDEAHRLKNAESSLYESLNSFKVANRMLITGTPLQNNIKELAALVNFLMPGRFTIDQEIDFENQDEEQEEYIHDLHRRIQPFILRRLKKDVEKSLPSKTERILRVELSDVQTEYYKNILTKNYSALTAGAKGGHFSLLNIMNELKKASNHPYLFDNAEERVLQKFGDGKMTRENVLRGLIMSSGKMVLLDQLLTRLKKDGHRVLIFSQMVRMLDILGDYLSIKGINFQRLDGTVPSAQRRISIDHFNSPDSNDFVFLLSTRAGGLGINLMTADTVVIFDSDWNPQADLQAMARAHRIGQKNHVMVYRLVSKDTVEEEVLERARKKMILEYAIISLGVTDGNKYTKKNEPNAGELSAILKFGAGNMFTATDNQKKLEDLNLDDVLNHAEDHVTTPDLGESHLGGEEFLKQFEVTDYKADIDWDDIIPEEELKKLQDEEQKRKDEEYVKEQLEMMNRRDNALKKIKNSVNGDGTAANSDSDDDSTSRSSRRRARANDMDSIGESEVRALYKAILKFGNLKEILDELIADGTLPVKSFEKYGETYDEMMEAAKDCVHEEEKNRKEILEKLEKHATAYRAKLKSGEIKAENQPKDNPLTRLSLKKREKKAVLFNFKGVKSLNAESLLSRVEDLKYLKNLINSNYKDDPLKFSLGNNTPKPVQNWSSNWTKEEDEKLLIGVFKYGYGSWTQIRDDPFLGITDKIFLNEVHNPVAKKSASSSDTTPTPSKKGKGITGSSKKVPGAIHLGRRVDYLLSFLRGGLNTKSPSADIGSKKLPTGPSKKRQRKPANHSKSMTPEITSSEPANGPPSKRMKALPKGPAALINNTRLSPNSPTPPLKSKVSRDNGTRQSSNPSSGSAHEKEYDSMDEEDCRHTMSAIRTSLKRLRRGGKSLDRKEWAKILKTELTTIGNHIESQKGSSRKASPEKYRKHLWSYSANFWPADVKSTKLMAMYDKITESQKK

Protein translocase subunit SecA (Escherichia coli (strain K12)), sequence (P10408 whole entry): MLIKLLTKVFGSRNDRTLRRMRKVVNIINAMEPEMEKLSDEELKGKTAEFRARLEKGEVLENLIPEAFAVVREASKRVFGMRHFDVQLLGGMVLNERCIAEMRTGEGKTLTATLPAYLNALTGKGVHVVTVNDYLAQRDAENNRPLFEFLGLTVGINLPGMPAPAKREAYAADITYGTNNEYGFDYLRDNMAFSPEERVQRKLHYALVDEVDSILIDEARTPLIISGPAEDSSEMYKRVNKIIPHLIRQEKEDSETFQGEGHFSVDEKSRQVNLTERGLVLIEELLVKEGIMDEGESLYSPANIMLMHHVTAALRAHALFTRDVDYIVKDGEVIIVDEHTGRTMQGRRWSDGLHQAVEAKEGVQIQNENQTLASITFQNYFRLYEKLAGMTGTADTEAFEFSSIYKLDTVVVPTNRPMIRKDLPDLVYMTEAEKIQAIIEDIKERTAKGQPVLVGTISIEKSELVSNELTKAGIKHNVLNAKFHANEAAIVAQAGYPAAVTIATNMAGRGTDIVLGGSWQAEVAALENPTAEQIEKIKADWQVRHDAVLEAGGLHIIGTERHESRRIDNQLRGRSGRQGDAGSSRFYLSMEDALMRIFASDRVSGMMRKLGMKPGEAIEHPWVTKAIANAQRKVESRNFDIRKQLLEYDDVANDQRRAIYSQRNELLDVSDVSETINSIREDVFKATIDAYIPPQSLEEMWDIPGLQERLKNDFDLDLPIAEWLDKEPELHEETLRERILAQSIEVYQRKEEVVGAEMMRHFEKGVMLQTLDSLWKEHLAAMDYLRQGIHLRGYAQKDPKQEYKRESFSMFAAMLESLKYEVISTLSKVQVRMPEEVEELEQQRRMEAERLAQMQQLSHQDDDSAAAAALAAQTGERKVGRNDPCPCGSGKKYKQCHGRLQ

Row | SMILES | Percent Effect [1] [%] | Percent Effect [2] [%] | Percent Effect [3] [%] | Percent Effect (Trypanosoma cruzi) [%] | Percent Effect [4] [%] | Percent Effect [5] [%] | Percent Effect (Homo sapiens) [%] | Percent Effect [6] [%] | Percent Effect [7] [%] | Percent Effect [8] [%]
1 | COCC(C)N(C)C(=O)c1nc(S(C)(=O)=O)n2ccccc12 (stereo not given) | -8.81 | 2.56 | -5.8 | -2.35 | -2.05 | -0.256 | 24.6 | 5.26 | 8.43 | -0.536
2 | O=C1C(NCc2nnc3n2CCCC3)CCN1CC(F)(F)F (stereo not given) | -2.08 | 2.56 | -21.5 | 8.73 | -2.05 | 1.79 | 4.98 | 1.44 | 8.43 | -0.359
3 | COCC1CN(CC2CC2)Cc2nn(C)cc21 (stereo not given) | -8.74 | -1.3 | -2.43 | -6.91 | 2.02 | 10.5 | 4.75 | 1.58 | -5.13 | -3.01
4 | COCCC(=O)N1CCCC2(CCC(=O)N2CCOC)CC1 (stereo not given) | -2.63 | 11.7 | -2.38 | -4.13 | 4.57 | -1.97 | 11.1 | 2.9 | 2.5 | -3.46
5 | CCn1cnnc1CNC(=O)N1CCC(C(=O)NC)CC1 | -5.88 | 5.33 | 0.795 | -4.42 | -2.66 | 1.78 | 10.8 | -0.526 | 2.56 | -6.68
6 | Cn1cccc1C(=O)N1CCCC2(CCCN2Cc2cccnc2)C1 (stereo not given) | -10.1 | -1.3 | -0.843 | -1.85 | -6.88 | 7.33 | 9.38 | -2.63 | 2.56 | -0.361
7 | CCn1ccnc1CN1CCCN(C(=O)c2cccc(C#N)c2)CC1 | 0.122 | 2.56 | -6.11 | 7.79 | 7.38 | 0.939 | 9.49 | 1.44 | 1.21 | 1.21
8 | O=C1CC2(CCN(CC3CC3)C2)CN1c1ccc2c(c1)OCO2 (stereo not given) | -2.02 | 16.9 | -7.72 | 1.07 | 25.9 | 21.6 | -0.411 | 12.1 | -48.7 | -4.12
9 | Cn1ncc(NCc2cccc(COC(C)(C)C)c2)c(Cl)c1=O | -2.67 | 8 | 4.11 | 1.81 | 5.32 | 3.31 | 49.3 | 2.63 | 10.3 | -8.54
10 | CC(C)c1nn(C)c(N2CCOCC2)c1CNCCS(C)(=O)=O | -1.81 | 0 | 0.36 | 1.22 | 4.92 | -0.427 | -17 | 0.478 | 1.21 | 1.65
11 | Cc1cc(NC(=O)CN2CCCC2c2noc(C(C)C)n2)n(C)n1 (stereo not given) | 0.91 | -42.7 | 2.01 | 0 | -0.444 | 4.67 | -3.3 | 2.63 | 5.13 | 0.723
12 | COc1ccc(CC(=O)NC2(C)CCS(=O)(=O)C2)cc1F (stereo not given) | -0.834 | 10.7 | -4.85 | 0.803 | -1.77 | 4.5 | 8.89 | 5.79 | 12.8 | -12.7
13 | CC(=O)N1CCCn2nc(CNS(=O)(=O)N3CCCCCC3)cc2C1 | -5.72 | 0 | 0.997 | -2.81 | 1.75 | 11.6 | 4.54 | 2.66 | 9.76 | 2.81
14 | Cn1cnc2c1CCN(CCS(=O)(=O)c1ccccc1)C2 | -3.11 | 2.67 | 3.94 | 2.21 | -5.32 | 3.48 | 20.9 | 0.526 | 5.13 | -6.73

— ChEMBL document CHEMBL3988442, “University of Dundee, Small-Polar-MMV Screening Library” (2021)
